Laboratory results published in PubChem BioAssay.
Calls of active or inactive are those of the source.

test: change in splice reporter luminescence, either direction, cell-based, HEK293, spliceosome inhibition project, primary screen (AID 1101); conditions: HEK293 splicing luciferase reporter, 24 h, higher = more signal, called active from +8 up or from −8 down;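 further: HEK293 cells carrying a splicing-competent luciferase reporter gene; test concentration not given here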

z-score, inactive:
COc1cc(CO)cc(I)c1O[C@H]1C=C(C(=O)NCCO)C[C@@H](N(C(=O)c2cc3ccccc3oc2=O)C2CCCCCC2)[C@@H]1O -1.33
O=C1C2C=CC(C(O)C=Cc3ccc([N+](=O)[O-])cc3)N(n3cnnc3)C2C(=O)N1Cc1ccccc1 (stereo unspecified) 0.243
COCCOC(=O)N1C(=O)[C@@]2(c3ccccc31)[C@H](C(=O)N1CCc3cc(OC)c(OC)cc3C1)[C@H]1C(=O)O[C@H](c3ccccc3)[C@H](c3ccccc3)N1[C@@H]2c1ccc(O)cc1 0.251
C#CCN(C/C=C/c1ccccc1)[C@H](CO)c1ccccc1 0.985
O=C1OCCC=C[C@H]2OC34C=CCN(c5ccc(Cl)cc5)C(=O)[C@H]3N(CCCO)C(=O)[C@@H]4C12 (stereo partly specified) -1.29
CCCCC(O)C1C=CC2C(=O)N(C)C(=O)C2N1N1CCCCC1 (stereo unspecified) 0.871
COc1cc2c(cc1OC)CN(C(=O)[C@H]1[C@@H]3C(=O)O[C@@H](c4ccccc4)[C@@H](c4ccccc4)N3[C@@H](c3ccccc3OCCO)[C@]13C(=O)Nc1ccc(C#CCCO)cc13)CC2 -0.826
COCCCNC(=O)[C@@]1(Cc2ccccc2)N=C(c2ccc(OCCCO)cc2)O[C@H]1c1ccccc1CN=[N+]=[N-] -0.469
CC(C)Cc1ccc(CN2CC[C@@H](N)C2)cc1 -1.75
C[N+](C)(C)CCCC[C@@H]1NC(=O)[C@H]2C[C@@H](C(=O)NCCCCCCNC(=O)CS)[C@@H](c3ccc(O)cc3)N2C1=O -0.45
COc1ccc(C#Cc2ccc3c(c2)[C@]2(C(=O)N3)[C@H](c3ccc(O)cc3)N3[C@H](c4ccccc4)[C@H](c4ccccc4)OC(=O)[C@H]3[C@@H]2C(=O)N2CCc3cc(OC)c(OC)cc3C2)cc1 1.34
[N-]=[N+]=Nc1ccccc1C[C@]1(C(=O)NCC(O)CO)N=C(c2ccc(OCCCO)cc2)O[C@H]1c1ccccc1 (stereo partly specified) -0.29
CC(C)(C)OC(=O)CC[C@]1(C(=O)NCCN2CCOCC2)COC(c2ccc(OCCCO)cc2)=N1 -0.686
[N-]=[N+]=NCc1ccccc1C[C@@]1(C(=O)NCC(O)CO)N=C(c2ccc(OCCCO)cc2)O[C@@H]1c1ccccc1 (stereo partly specified) -0.195
CC(C)[Si](C#CCCCC#N)(Oc1ccccc1Br)C(C)C -0.542
C=CCN1Cc2ccccc2[C@@H]2OC(c3ccc(OCCCO)cc3)=N[C@]2(CCS(=O)(=O)c2ccccc2)C1=O 0.211
CCOC(=O)C1=C[C@@H](C(C)C)N(S(=O)(=O)c2ccc(C)cc2)[C@H]1c1ccccc1F 1.2
[N-]=[N+]=NCc1ccccc1[C@@H]1OC(c2ccc(OCCCO)cc2)=N[C@]1(CCS(=O)(=O)c1ccccc1)C(N)=O 0.25
OCCCC1=CC(C2CC2)N(Cc2cccc(OC(F)(F)F)c2)CC1 (stereo unspecified) 0.0563
Cc1ccc([C@H]2C(C(=O)O)=CCN2S(=O)(=O)c2ccc(C)cc2)cc1 0.0638
COc1ccc([Si](C)(C)[C@H]2[C@H](CCO)O[C@@]3(C(=O)N(Cc4ccccc4)c4ccc(N5CCCCC5=O)cc43)[C@@H]2C)cc1 -2.11
CC#CC(=O)Oc1ccc(Br)cc1C=CC(=O)OCC 1.07
COc1cc(OC)c(C(O)C2C=CC3C(=O)NC(=O)C3N2Nc2ccccn2)cc1Br (stereo unspecified) 0.893
O=C1[C@H]2C=C(I)[C@H](C[C@@H]2OCCCCO)[C@@]12CO2 0.0898
C=C(CCCC)/C(=C/C[C@H](OC(C)=O)c1ccc(OCCO)cc1)c1cnc2ccccc2c1 0.299
COc1ccc(CCNC(=O)[C@@]2(C)c3ccccc3C(=O)N(c3ccc(C)cn3)[C@H]2c2ccc(CO)cc2)cc1 0.981
C=CCC(OC(C)=O)[C@@H]1[C@@H](N(Cc2ccc(-c3cccc(C(F)(F)F)c3)o2)C(=O)Cc2ccc(OC)cc2)c2cc(OCCCO)ccc2N1C(=O)c1ccc2ccccc2c1 (stereo partly specified) -0.814
CN(C)CCCC[C@@H]1NC(=O)[C@H]2C[C@@H](C(=O)NCCCCCN)[C@@H](c3cccc(OCCO)c3)N2C1=O 0.0522
CC(=CC1CCCCC1)[C@@H](NC(=O)c1cccnc1)c1ccc(-c2ccccc2)cc1 0.772
C=C(CCCC)/C(=C/C[C@H](OC(C)=O)c1ccccc1OCCO)c1cnc2ccccc2c1 1.81
O=C1OCCC=C[C@H]2OC34C=CCN(CCN5CCOCC5)C(=O)[C@H]3N(CCCCCO)C(=O)[C@@H]4C12 (stereo partly specified) -0.78
COC(=O)[C@@]1(Cc2ccc(F)cc2)[C@H]2c3cc(C(=O)N(C)C)n(Cc4cc(C)n(C)n4)c3C[C@H]2CN1C(=O)c1ccccc1 -1.99
CCOc1ccc(N2C(=O)CSC2c2cccc([N+](=O)[O-])c2)cc1 (stereo unspecified) -0.105
COc1cc(CO)cc(I)c1O[C@H]1C=C(C(=O)NCCO)C[C@@H](NC[C@@H]2CCCO2)[C@@H]1O -0.466
CCCNC(=O)[C@@H]1c2ccccc2C(=O)N(Cc2ccccc2OC)[C@H]1c1ccc(CO)cc1 0.233
COCCOC(=O)N1C(=O)[C@@]2(c3cc(C#CCCO)ccc31)[C@H](c1ccc(O)cc1)N1[C@H](c3ccccc3)[C@H](c3ccccc3)OC(=O)[C@H]1[C@@H]2C(=O)N1CCN(c2ncccn2)CC1 -0.0232
